From the supplement of paper PMC7411054
Structures can show the parent of a compound that is named as a salt.

Key:
Test in all cases: phenotypically active (imaging signature differs from DMSO and reproducible) at any of 0.3-9 uM (binary (1 = active, 0 = inactive)); higher = active
Conditions in all cases: treatment time: 24 h
[1] = tested on: A549-ACTB-RAB5A
Procedure, shortened: (§1)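 Live-cell features were measured per well and normalised to solvent control wells after fifteen gene-edited A549, HepG2 and WPMY1 reporter lines had been treated for 24 h at 0.3, 1, 3 or 9 µM in four wells each. A condition was deviating when ≥3 of 4 wells sat beyond the 95th percentile of control Euclidean distances. It was reproducible when the median replicate Pearson correlation exceeded the 95th percentile of non-replicates. Phenotypic activity demanded both.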

[2] = tested on: A549-CANX-COX4
Procedure, shortened: as §1

[3] = tested on: A549-GM130-SQSTM1
Procedure, shortened: as §1

[4] = tested on: A549-TP53BP1-CLTA
Procedure, shortened: as §1

[5] = tested on: A549-TUBA1B-RELA
Procedure, shortened: as §1

[6] = tested on: HepG2-ACTB-RAB5A
Procedure, shortened: as §1

[7] = tested on: HepG2-CANX-COX4
Procedure, shortened: as §1

[8] = tested on: HepG2-GM130-SQSTM1
Procedure, shortened: as §1

[9] = tested on: HepG2-TP53BP1-CLTA
Procedure, shortened: as §1

[10] = tested on: HepG2-TUBA1B-RELA
Procedure, shortened: as §1

[11] = tested on: WPMY1-ACTB-RAB5A
Procedure, shortened: as §1

[12] = tested on: WPMY1-CANX-COX4
Procedure, shortened: as §1

[13] = tested on: WPMY1-GM130-SQSTM1
Procedure, shortened: as §1

[14] = tested on: WPMY1-TP53BP1-CLTA
Procedure, shortened: as §1

[15] = tested on: WPMY1-TUBA1B-RELA
Procedure, shortened: as §1

Measured: phenotypically active

COc1ccc2c3c1O[C@H]1C(=O)CC[C@H]4[C@@H](C2)N(C)CC[C@]314 [hydrocodone]
inactive: [1] 0 | [2] 0 | [3] 0 | [4] 0 | [5] 0 | [6] 0 | [7] 0 | [8] 0 | [9] 0 | [10] 0 | [11] 0 | [12] 0 | [13] 0 | [14] 0 | [15] 0

c1cncc(C2CC3CCN2CC3)c1 (stereo not given) [RJR 2429 dihydrochloride]
inactive: [1] 0 | [2] 0 | [3] 0 | [4] 0 | [5] 0 | [6] 0 | [7] 0 | [8] 0 | [9] 0 | [10] 0 | [11] 0 | [12] 0 | [13] 0 | [14] 0 | [15] 0

C[C@H]1CCC2(NC1)O[C@H]1C[C@H]3[C@@H]4CC[C@H]5C[C@@H](O[C@@H]6O[C@H](CO)[C@H](O[C@@H]7O[C@H](CO)[C@@H](O)[C@H](O[C@@H]8OC[C@@H](O)[C@H](O)[C@H]8O)[C@H]7O[C@@H]7O[C@H](CO)[C@@H](O)[C@H](O)[C@H]7O)[C@H](O)[C@H]6O)CC[C@]5(C)[C@H]4CC[C@]3(C)[C@H]1[C@@H]2C (stereo not given in full) [Tomatine]
inactive: [1] 0 | [2] 0 | [3] 0 | [4] 0 | [5] 0 | [6] 0 | [7] 0 | [8] 0 | [9] 0 | [10] 0 | [11] 0 | [12] 0 | [13] 0 | [14] 0 | [15] 0

CC(C)C[C@H](CN)CC(=O)O [pregabalin]
inactive: [1] 0 | [2] 0 | [3] 0 | [4] 0 | [5] 0 | [6] 0 | [7] 0 | [8] 0 | [9] 0 | [10] 0 | [11] 0 | [12] 0 | [13] 0 | [14] 0 | [15] 0

CC1=C(O)C(=O)[C@@H]2O[C@@H]2C1=O [(-)-Terreic acid]
inactive: [1] 0 | [2] 0 | [3] 0 | [4] 0 | [5] 0 | [6] 0 | [7] 0 | [8] 0 | [9] 0 | [10] 0 | [11] 0 | [12] 0 | [13] 0 | [14] 0 | [15] 0

C[C@]12Cc3cn[nH]c3C[C@@H]1CC[C@@H]1[C@@H]2CC[C@@]2(C)[C@H]1CC[C@]2(C)O [stanozolol]
inactive: [1] 0 | [2] 0 | [3] 0 | [4] 0 | [5] 0 | [6] 0 | [7] 0 | [8] 0 | [9] 0 | [10] 0 | [11] 0 | [12] 0 | [13] 0 | [14] 0 | [15] 0

COc1cc(C(=O)O[C@H]2C[C@H]3CC[C@@H](C2)N3C)ccc1O [Fillalbin]
inactive: [1] 0 | [2] 0 | [3] 0 | [4] 0 | [5] 0 | [6] 0 | [7] 0 | [8] 0 | [9] 0 | [10] 0 | [11] 0 | [12] 0 | [13] 0 | [14] 0 | [15] 0

C/C=C1\CN2CC[C@]34c5cc(OC)ccc5N5C(=O)C(O)OC[C@@H]([C@H]53)[C@H]1C[C@H]24 (stereo not given in full) [10-Methoxy-o-demethyltsilanine]
inactive: [1] 0 | [2] 0 | [3] 0 | [4] 0 | [5] 0 | [6] 0 | [7] 0 | [8] 0 | [9] 0 | [10] 0 | [11] 0 | [12] 0 | [13] 0 | [14] 0 | [15] 0

C[C@@H]1O[C@H](C[N+](C)(C)C)C[C@H]1O [(+)-Muscarine iodide]
inactive: [1] 0 | [2] 0 | [3] 0 | [4] 0 | [5] 0 | [6] 0 | [7] 0 | [8] 0 | [9] 0 | [10] 0 | [11] 0 | [12] 0 | [13] 0 | [14] 0 | [15] 0

C/C(O)=C(/C#N)C(=O)Nc1cc(Br)ccc1Br
inactive: [1] 0 | [2] 0 | [3] 0 | [4] 0 | [5] 0 | [6] 0 | [7] 0 | [8] 0 | [9] 0 | [10] 0 | [11] 0 | [12] 0 | [13] 0 | [14] 0 | [15] 0

CCCCCCCCCC(=O)O[C@H]1CC[C@H]2[C@@H]3CCC4=CC(=O)CC[C@@H]4[C@H]3CC[C@]12C [nandrolone-decanoate]
inactive: [1] 0 | [2] 0 | [3] 0 | [4] 0 | [5] 0 | [6] 0 | [7] 0 | [8] 0 | [9] 0 | [10] 0 | [11] 0 | [12] 0 | [13] 0 | [14] 0 | [15] 0
